Screening results: PubChem, National Center for Advancing Translational Sciences (NCATS)
This is a sample that favours compounds with a hit; in the whole collection about 2.4% have one here.
Anthrax LT inh: blocks cellular internalization of anthrax lethal toxin; 70,000 compounds, 0.67% hits; Potency, µM (series often up to 40 µM), for the others: at the highest dose activity change, negative = inhibition, actives largely listed as inhibitors; Cells, anthrax lethal toxin internalization, FRET ratio (460/530); also: % is scaled to controls: 0 for no effect and ±100 for the full control effect; nearly all actives have a fitted effect of over 50% in size
AmpC inh no det: blocks E. coli AmpC beta-lactamase in absence of detergent. 71,000 compounds, 1.8% hits. Potency, µM (highest dose often 28.7 µM), for inactives: at the highest dose activity change, negative = inhibition. AmpC nitrocefin hydrolysis, absorbance 480 nm, no detergent; also: % of control where 0% means no effect
Target sequence (P00811 whole entry, looked up): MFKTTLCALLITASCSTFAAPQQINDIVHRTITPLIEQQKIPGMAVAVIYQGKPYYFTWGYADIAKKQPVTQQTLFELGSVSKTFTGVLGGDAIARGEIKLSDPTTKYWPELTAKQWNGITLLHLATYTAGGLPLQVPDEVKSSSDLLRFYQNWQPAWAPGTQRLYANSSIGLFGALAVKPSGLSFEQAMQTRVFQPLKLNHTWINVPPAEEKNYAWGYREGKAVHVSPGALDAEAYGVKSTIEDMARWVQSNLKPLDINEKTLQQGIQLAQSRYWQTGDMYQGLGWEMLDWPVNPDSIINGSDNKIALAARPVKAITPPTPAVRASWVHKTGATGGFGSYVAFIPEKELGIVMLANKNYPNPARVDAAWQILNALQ
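Enzyme, pH 7.0 phosphate. Compound titrations were pre-incubated with AmpC for 15 min at room temperature before nitrocefin (stock 800 uM) addition; product formation was recorded at 480 nm every 20 s for 4 min.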
AmpC det inh: inhibitors of E. coli AmpC beta-lactamase with detergent; P00811; purified AmpC, nitrocefin hydrolysis with detergent; Potency, µM (doses to about 28.7 µM), without a hit: top-dose activity change, negative = inhibition; 71,000 compounds, 0.09% hits; AID 584; active = well fitted curve in the direction sought with a large enough effect; inconclusive = small, poorly fitted or top-dose-only effect; also: % is scaled to controls: 0 for no effect and ±100 for the full control effect
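E. coli AmpC (5.3 nM) in 20 mM phosphate pH 7.0 with 0.01% Triton X-100, preincubated 15 min RT with compound; nitrocefin (2 uL of 800 uM stock) hydrolysis followed by 480 nm absorbance every 20 s over 4 min.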
SmPrx2 inh: inhibitors of Schistosoma mansoni peroxiredoxin 2; S. mansoni Prx2 activity coupled to TGR/GSH (TGR is thioredoxin glutathione reductase), NADPH fluorescence loss, qHTS; Potency, µM; 65,000 compounds, 0.07% hits; AID 448
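qHTS, coupled TGR/Prx2 format; 15 min compound preincubation at RT; reaction started with H2O2 (2.5 mM aliquot); kinetic NADPH fluorescence decrease, ex 365/em 450 nm.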
Starred values were filed as active, the others as inactive; i = inactive; ? = inconclusive; . = not tested or not shown; ! = not active in a repeat; [ ] = remark or other dose. Unless noted, calls follow the shape of the full dose curve. Potency is read from the fitted curve at half-maximal effect.

SMILES	Anthrax LT inh	AmpC inh no det	AmpC det inh	SmPrx2 inh
CN(C)c1ccc2c(c1)OC(N)=C(C#N)C2c1cccc(F)c1 (centres undefined)	6.3µM*	2%	-2%	.
Brc1ccccc1-c1nnc(CSc2nncn2-c2ccccc2)o1	-1%	11%	-4%	>57
O=C1Nc2ccccc2OC1CC(=O)N1CCCC1 (centres undefined)	5%	4µM*[single pt active]	11%	>57
C/C=C1\C[C@H](C)[C@](O)(CO)C(=O)OCC2=CCN3CC[C@@H](OC1=O)[C@@H]23	?	4%	-4%	>57
O=C(NCC1CCCO1)C1CCN(S(=O)(=O)N2CCCC2)CC1 (centres undefined)	8%	-3%	2%	>57
C[C@H]1[C@H](NC(=O)/C(=N/OC(C)(C)C(=O)O)c2csc(N)n2)C(=O)N1S(=O)(=O)O (stereo in doubt)	-3%[3.58 µM]	0.00079µM*	0.002µM*	>57
CCN(CC)CCCN1C(=O)C(O)=C(C(C)=O)C1c1ccc(OC)cc1OC (centres undefined)	-3%	4µM*[single pt active]	12%	>57
Nc1ccc(N=Nc2ccccc2)c(N)c1	.	-11%	6%	.
CC(C)C1=CC2=CC[C@H]3[C@@](C)(CCC[C@]3(C)C(=O)O)[C@@H]2CC1	?	-8%	-1%	>57
CCCCN(C)Cc1c(C)[nH]c2ccc(OCC)cc2c1=O	-4%	4µM*[single pt active]	16%	>57
COc1ccccc1NC(=O)C1(C)Cc2ccccc2C(=O)O1 (centres undefined)	-1%	4µM*[single pt active]	7%	>57
CNC(=O)[C@@H]1O[C@@H](n2cnc3c(NCc4cccc(I)c4)ncnc32)[C@H](O)[C@@H]1O	-8%	62%	-3%	>57
CCOc1ccc(-n2c(Cc3cc(=O)[nH]c(=O)[nH]3)nnc2SC(C)C)cc1	?	12%	24%	>57
CN1CCN(CCCNC(=O)c2cc3c(-c4ccc(Cl)cc4)nn(C)c3s2)CC1	6.3µM*	170%	17%	>57
O=C1CCc2cc(S(=O)(=O)NC(Cc3ccccc3)C(=O)NC3CCCCC3)ccc2N1 (centres undefined)	16%	4µM*[single pt active]	11%	>57
CCOC(=O)C1C(=O)Oc2ccc3ccccc3c2C1C1CCOC1=O (centres undefined)	-11%	4µM*[single pt active]	14%	>57
COC(=O)CS	-8%	-6%	11%	.
CC(C)CCOC(=O)C1C2C=CC3(CN(Cc4cccs4)C(=O)C13)O2 (centres undefined)	-9%	4µM*[single pt active]	9%	>57
CCCCN(C)CCCNC(=O)CC1Oc2ccccc2NC1=O (centres undefined)	1%	4µM*[single pt active]	13%	>57
CCN1CCN(C(=O)c2cc3c(s2)-c2ccccc2S(=O)(=O)C3)CC1	-14%	4µM*[single pt active]	15%	>57
CN1CCN(c2ccc(N)c(N3CCN(C)CC3)c2)CC1	13µM*	10%	11%	>57
O=C1OC2(c3ccc(O)cc3Oc3cc(O)ccc32)c2c1c(-c1ccccc1)c(-c1ccccc1)c(-c1ccccc1)c2-c1ccccc1	?	2.5µM*	-5%[5.75 µM]	>57
CN(C)c1cccc(C(=O)Nc2cccc(F)c2)c1	.	-13%	-5%	>57
CCCCCc1cc(O)cc(O)c1	?	-8%	10%	.
COc1ccc(CCNC(=O)C2(C)CCC(=O)N2Cc2ccc3c(c2)OCO3)cc1OC (centres undefined)	-1%	4µM*[single pt active]	11%	>57
SMILES	Anthrax LT inh	AmpC inh no det	AmpC det inh	SmPrx2 inh
COCCNC(=O)c1ccc(CS(=O)(=O)c2ccc(OC)cc2)o1	-9%	4µM*[single pt active]	11%	>57
COc1ccc2nc(NC(=O)C3CCCN(S(=O)(=O)c4c(C)noc4C)C3)sc2c1 (centres undefined)	?	4µM*[single pt active]	16%	>57
CCOc1ccc(Cn2nnc(C(=O)Nc3cc(OC)cc(OC)c3)c2N)cc1	19%	3.2µM*	11%	>57
N#Cc1cccc(-c2cncnc2-n2ccnc2)c1	5%	10%	8%	i
CCOC(=O)N1CCC(Nc2c(-c3ccc(C)c(C)c3)c(=O)c2=O)CC1	10%	14%	-1%	>57
Nc1ncnc2c1nc(Br)n2[C@@H]1O[C@H]2COP(=O)(O)O[C@@H]2[C@H]1O	3%	-8%	-2%	>57
OCC(CO)(CO)N=Cc1cc(Br)ccc1O	-20%	-6%	4%	>57
Cc1ccc(OCC(=O)Nc2ccc(S(=O)(=O)Nc3onc(C)c3C)cc2)cc1	0%	2%	-2%	>57
N#Cc1ccc(CN2CCC3(CC2)CCN(C(=O)c2cccc(F)c2)CC3)cc1	-10%	111%	0%	>57
CCOC(=O)c1c(NC(=O)Cc2cccs2)sc2c1CCCC2	13µM*	?	-6%	>57
CC(C)OC(=O)Nc1ccc(Oc2c(F)c(F)c(F)c(F)c2F)cc1	.	16µM*[single pt active]	-2%	>57
O=C(Nc1ccc([N+](=O)[O-])cc1Cl)c1cc(Cl)ccc1O	0.25µM*	-2%[12.8 µM]	-1%[12.8 µM]	>57
CC(C)N1CCN(c2ccc(OC[C@@H]3CO[C@@](Cn4cncn4)(c4ccc(Cl)cc4Cl)O3)cc2)CC1	-10%[3.58 µM]	90%[12.8 µM]	-1%[12.8 µM]	>57
O=C(C1CCCN1S(=O)(=O)c1cccc2cccnc12)N1CCc2ccccc21 (centres undefined)	6%	39%	9%	>57
Cc1ccc2c(c1)N(CC(=O)NCC1COc3ccccc3O1)C(=O)CO2 (centres undefined)	-7%	49%	10%	>57
O=C1c2c(O)ccc([N+](=O)[O-])c2C(=O)c2c([N+](=O)[O-])ccc(O)c21	?	-24%	4%	.
CCOC(=O)N1CCN(c2c(N3CCOCC3)c(=O)c2=O)CC1	-8%	4µM*[single pt active]	6%	>57
O=C(NC1CCCc2ccccc21)C1CCC(CNc2c(N3CCOCC3)c(=O)c2=O)CC1 (centres undefined)	?	3.2µM*[single pt active]	10%	>57
COc1cccc(-c2ccc3ncnc(NCc4cccs4)c3c2)c1	13µM*	6.3µM*	10µM*	>57
N#CC(C#N)=NNc1ccc2cn[nH]c2c1	-11%[8 µM]	-1%[5.75 µM]	-4%[5.75 µM]	.
COc1ncc2nc(CCc3ccccc3)c(=O)n(Cc3cccs3)c2n1	?	29%	2%	>57
CCc1ccc(Cn2nnc(C(=O)Nc3cccc(C)c3)c2N)cc1	-9%	4µM*[single pt active]	10%	>57
O=C1c2ccccc2C(Nc2ccc(Cl)cn2)N1c1cccnc1 (centres undefined)	-12%	4µM*[single pt active]	12%	>57
C/C(=C\C(=O)c1ccncc1)Nc1ccccc1O	2.5µM*	0%	5%	.
CC1=CC(=O)C2=C(C)CC[C@@H]3[C@H](OC(=O)[C@H]3C)[C@H]12	?	8%	-1%	>57
COc1ccc(OC2C=CC(c3ccccc3)OC2CO)cc1 (centres undefined)	1%[8 µM]	.	.	.
CCOc1ccc2nc(NC(=O)Nc3cccs3)sc2c1	?	3.2µM*[single pt active]	10%	>57
CC(C)(C)NC(=O)C1CCCN(S(=O)(=O)c2cccc3cccnc23)C1 (centres undefined)	-6%	4µM*[single pt active]	12%	>57
